Screening results deposited in PubChem BioAssay by National Center for Advancing Translational Sciences (NCATS).
Compounds with a hit are over-represented: about 9.3% of the library has one in this group of screens.
NPC1 promoter act = qHTS Assay for NPC1 Promoter Activators. Huh7 NPC1 promoter luciferase reporter, 24 h. Potency, µM (doses to about 9.22 µM), for inactives: at the highest dose activation, actives largely listed as activators. 320,000 compounds, 2.4% hits. AID 485313, 2010; further: % of control where 0% means no effect; nearly all actives have a fitted effect of over 60% in size
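In 1536-well qHTS, Huh7 cells harboring an NPC1 promoter–luciferase construct received compound for 24 h; activation was quantified by luminescence following luciferase reagent addition.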
SMN2 splice up = qHTS Assay for Enhancers of SMN2 Splice Variant Expression; HEK293 SMN2-luciferase splicing reporter, luminescence, 30-36 h; Potency, µM (series often up to 46.1 µM), for inactives: top-dose activity change, positive = activation, hits mostly activators; 210,000 compounds, 2.8% hits; AID 1458, 2008; further: % of control where 0% means no effect; nearly all actives have a fitted effect of over 55% in size
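HEK293 cells carry an SMN2 minigene-luciferase reporter in which exon 7 inclusion puts luciferase in frame. Cells were seeded at 2000 cells/well, attached for 10-12 hours, then exposed to compounds for 30-36 hours at 37C before ONE-Glo luminescence.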
ELG1 DNA repair = qHTS screen for small molecules that inhibit ELG1-dependent DNA repair in human embryonic kidney (HEK293T) cells expressing luciferase-tagged ELG1 | HEK293T ELG1-luciferase reporter, luminescence, 16 h; DNA damage induced by 5-fluorouridine | Potency, µM (series often up to 46.1 µM), for the others: top-dose activity change, negative = inhibition, actives largely listed as inhibitors | 330,000 compounds, 2.3% hits; further: on the % scale 0 is the no-effect control and ±100 the full control effect; nearly all actives have a fitted effect of over 55% in size
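Cells (2,000 per well) received 5-fluorouridine plus test compound or DMSO and were incubated 16 hr at 37 °C, 5% CO2. Luciferase activity was read by luminescence 30 min after ONE-Glo addition; signal suppression marked inhibition of damage-induced ELG1 function.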
Rab9 promoter act = qHTS Assay for Rab9 Promoter Activators; Huh7 Rab9 promoter-luciferase reporter, luminescence, 24 h; 320,000 compounds, 2.8% hits; Potency, µM (top dose mostly 9.22 µM), inactives show top-dose activation, negative = inhibition, most hits filed as activators; AID 485297, 2010; further: % of control where 0% means no effect; nearly all actives have a fitted effect of over 60% in size
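Luminescence from Amplite-detected luciferase (10 minutes, ambient) reports Rab9 promoter activation. Before that, stable Rab9-luciferase Huh7 cells (1500/well, reduced-serum OP-MEM I plus 10% FBS) were exposed to compound for 24 hours at 37C.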
ELG1 genotoxic = qHTS screen for small molecules that induce genotoxicity in human embryonic kidney (HEK293T) cells expressing luciferase-tagged ELG1 | Potency, µM (top dose mostly 46 µM), without a hit: at the highest dose activity change, positive = activation, most hits filed as activators | AID 504466, 2011 | HEK293T ELG1-luciferase reporter, luminescence, 16 h | 330,000 compounds, 1.3% hits; further: % of control where 0% means no effect; nearly all actives have a fitted effect of over 60% in size
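Luminescence read-out: rising ELG1-luciferase signal, reflecting elevated ELG1 protein under genetic stress, flags genotoxic compounds. Cells were treated for 16 hr at 37 °C before ONE-Glo detection.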
FLuc counter = qHTS profiling assay for firefly luciferase inhibitor/activator using purifed enzyme and Km concentrations of substrates (counterscreen for miR-21 project); purified FLuc, Km substrates, luminescence inhibition; Potency, µM (titrated, usually from 57.5 µM), inactives show at the highest dose activity change, negative = inhibition, hits mostly inhibitors; 360,000 compounds, 6.9% hits; AID 588342, 2011;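 further: plate controls were vehicle for no effect and reference inhibitor for full effect; nearly all actives have a fitted effect of over 55% in size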
Target sequence (P08659 whole entry, looked up): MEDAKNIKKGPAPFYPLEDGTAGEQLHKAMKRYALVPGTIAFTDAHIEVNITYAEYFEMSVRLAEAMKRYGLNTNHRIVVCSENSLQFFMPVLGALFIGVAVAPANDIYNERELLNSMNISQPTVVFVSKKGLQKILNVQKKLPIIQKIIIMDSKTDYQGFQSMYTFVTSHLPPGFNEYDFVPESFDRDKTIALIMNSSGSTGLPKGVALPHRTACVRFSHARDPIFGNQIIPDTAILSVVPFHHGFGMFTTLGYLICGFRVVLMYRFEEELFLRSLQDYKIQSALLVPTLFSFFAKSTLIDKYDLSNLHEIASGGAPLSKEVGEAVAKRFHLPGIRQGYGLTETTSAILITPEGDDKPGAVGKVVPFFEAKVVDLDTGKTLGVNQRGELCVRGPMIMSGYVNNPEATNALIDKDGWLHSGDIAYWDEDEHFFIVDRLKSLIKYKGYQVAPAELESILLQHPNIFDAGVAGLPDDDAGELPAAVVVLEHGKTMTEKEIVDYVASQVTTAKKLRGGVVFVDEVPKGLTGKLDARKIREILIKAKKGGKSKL
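Purified P. pyralis luciferase, 10 nM final, with Km-level 10 uM D-luciferin and 10 uM ATP in 50 mM Tris acetate pH 7.5, 10 mM Mg acetate, 0.01% Tween-20, 0.05% BSA; 6-point qHTS titration about 60 µM downward; luminescence read.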
* hit, by the source's call; ? = inconclusive; . = not tested or not shown; [ ] = another dose, or the depositor's remark. The call rests on the fitted dose curve; in most records, active means well fitted curve in the direction sought with a large enough effect; inconclusive means small, poorly fitted or top-dose-only effect, or another doubt; inactive means no such curve, though single readings can be large; an effect the other way counts as inactive or inconclusive. Potency means the concentration at half of the fitted maximal effect.

SMILES	NPC1 promoter act	SMN2 splice up	ELG1 DNA repair	Rab9 promoter act	ELG1 genotoxic	FLuc counter
COc1ccc(C(=O)Cc2ccc3c(c2)OCO3)c(O)c1	2.8µM*	5.6µM*	?	4µM*	?	2.7µM*
COC(=O)c1ccc(NC(=O)CSc2cn(CC(=O)N3CCCCCC3)c3ccccc23)cc1	.	.	.	.	.	2%
COc1cccc(C(=O)/C=C/Nc2ccc(S(=O)(=O)Nc3ccc(C(C)=O)cc3)cc2)c1	-1%	.	0%	0%	11%	?
CCc1ccccc1NC(=O)c1cc(S(=O)(=O)NCCc2ccc(OC)c(OC)c2)ccc1F	.	.	.	.	.	-4%
COc1ccccc1CN1CCNC(=O)C1CC(=O)N(C)Cc1nc(C)cs1 (configuration not stated)	2%	.	0%	0%	-1%	0%
CCOC(=O)c1ccc(NC(=O)C2CCCN(S(=O)(=O)c3ccc(F)cc3)C2)cc1 (configuration not stated)	-3%	-25%	16µM*	0%	-37%	2%
COc1ccc2cc(CCNC(=O)c3cccs3)c(=O)[nH]c2c1	2.8µM*	6.3µM*	?	2µM*	?	11µM*
Cc1ccc2nc(-c3ccc(NC(=O)CSc4nc(N)cc(=O)[nH]4)cc3)sc2c1	2.8µM*	.	?	2.8µM*	?	3.4µM*
CSc1nc2sc3c(c2c(=O)n1-c1ccccc1)CCC(C(C)(C)C)C3 (configuration not stated)	.	3%	.	.	.	1%
CC(C)CCn1c(O)c(N=Nc2ccccn2)c2ccccc21	-4%	-9%[1.84 µM]	?	1%	1%	-19%
CCOC(=O)C1CCN(C(=O)COC(=O)c2ccc(Br)o2)CC1	10%	-8%	-2%	1%	-2%	3%
CCNc1ccc(Br)cc(C(=O)/C=C/c2c(Cl)cccc2Cl)c1=O	0%	-110%	?	1%	-8%	0%
COc1ccc(COC(=O)CNC(=O)C2CCCCC2)cc1F	.	.	0%	.	-2%	.
Cc1ccc(C(=O)NC2=NCCS2)cc1Cl	1.4µM*	.	?	1.3µM*	?	6.7µM*
CC1=C(C(=O)OCc2ccccc2)C(c2cccc([N+](=O)[O-])c2)NC(=O)N1C (configuration not stated)	0%	.	?	6%	-2%	-6%
C/C(=N\NC(=O)c1c(C)nc2ccccn12)c1ccco1	?	10µM*	?	2.5µM*	?	?
CCN(CC)c1ncnc2sc3c(c12)CCC3	-2%	-22%	15µM*	-3%	-10%	-3%
CC(=O)N1N=C(c2ccc(C)cc2)OC1c1ccc(Br)cc1 (configuration not stated)	-1%	.	4%	9%	-3%	-3%
CCc1cc2c(cc3c(=O)n(CCCC(=O)NCc4cccc(Cl)c4)ncn32)s1	.	5%	.	.	.	-14%
CC(C)C(=O)N1CCN(c2nc3ccc(Cl)cc3s2)CC1	2.5µM*	.	?	?	?	?
CCc1nnc(NC(=O)CSc2n[nH]c(-c3ccccc3O)n2)s1	1%	.	14%	-7%	0%	17µM*
O=C(c1cc(-c2ccccc2Cl)nc2ccccc12)N1CCN(c2ccccc2O)CC1	-1%	.	13µM*	1%	-8%	5%
Cc1cccc(CC2C(=O)Nc3ccccc32)c1 (configuration not stated)	.	.	.	.	.	-2%
Cc1cccnc1Nc1nc(-c2ccc(F)cc2)cs1	1.4µM*	.	?	2.8µM*	13µM*	2.7µM*
CCNC(=S)NNC(=O)c1cc(-c2cccnc2)nc2ccccc12	-3%	13%	?	3%	3%	9.5µM*
